Results from PubChem BioAssay AID2289 (National Center for Advancing Translational Sciences (NCATS), 2010).
Hit rate of the full screen: of about 340,000 compounds, about 3,300 (0.97%) were called active. Not shown: some 9% with an inconclusive outcome. Calls come from the whole dose curve; as a rule, active = well fitted inhibition curve with a large enough effect; inconclusive = small, poorly fitted or top-dose-only effect, or effect the other way; inactive = flat fitted curve, though single readings scatter. Some of the results follow.

assay: qHTS Assay for Modulators of miRNAs and/or Inhibitors of miR-21; conditions: HeLa miR-21-FLuc reporter, luciferase luminescence, 48 h; actives lower the signal; note: nearly all actives have a fitted effect of over 55% in size
Procedure, shortened: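 Luminescence from a firefly luciferase reporter carrying a miR-21 binding site downstream, stably expressed under a CMV promoter in HeLa cells that make miR-21 endogenously, reports miRNA modulation after 48 h compound exposure up to approximately 40uM final.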
Potency is the fitted concentration of half-maximal effect.

Potency, active:
COc1ccc(-c2noc(-c3cc(C(C)C)[nH]n3)n2)cc1 3.29 µM
Cc1[nH]c2ccccc2c1/C=C/c1nc2ccccc2c(=O)[nH]1 1.31 µM
O=C(Nc1nnc(S(=O)(=O)N2CCCC2)s1)c1ccc(F)cc1 3.69 µM
Cc1cccc2c1-c1sc(C(=O)N3CCCCC3)cc1CO2 3.69 µM
O=C(N=C1N=C2C=CC(Br)=CN2Cc2ccccc21)c1ccc([N+](=O)[O-])cc1[N+](=O)[O-] 3.69 µM
COc1ccccc1/C=C/C=N/NC(=O)c1cccs1 3.69 µM
CC(NC(=O)c1sc2ccccc2c1Cl)C1CCCO1 (centres undefined) 5.21 µM
Cc1ccc(COc2ccc(-c3nnco3)cc2)cc1 4.14 µM
O/N=C/c1ccc(OCc2ccccc2)c(Cl)c1 2.07 µM
O=[N+]([O-])c1ccccc1COc1ccc(Cl)c2cccnc12 0.293 µM
C=CCNc1nc(Nc2ccccc2F)nc(OCC)n1 5.85 µM
O=C(CSc1nnc(-c2ccc(C(F)(F)F)cn2)o1)Nc1cccc(Cl)c1 4.14 µM
COc1cccc(NC(=O)C(=O)NCCc2ccc(F)cc2)c1 11.7 µM
COc1cccc(/C=C2\CCC(C3CCCC3)C2=O)c1OC (centres undefined) 4.14 µM
Cc1sc(NC(=O)c2ccccc2F)c(CN2CCCCC2C)c1C (centres undefined) 2.07 µM
COc1cccc(/C=N/n2c(=O)[nH]c3ccccc32)c1OC 8.26 µM
Cn1c(N)c(C(=O)/C=C/c2ccccc2)c(=O)[nH]c1=O 5.85 µM
Cc1nn(-c2ccccc2)c(Cl)c1/C=N/NC(=O)c1ccccc1F 4.65 µM
O=C(Nc1ncc(Cc2cccc(Cl)c2)s1)C1CCCO1 (centres undefined) 7.36 µM
O=C1CCCC(O)=C1N=Nc1ccc2c(c1)OCO2 14.7 µM
Cc1cc(C)c(C#N)c(SCC(=O)Nc2ccc3c(c2)OCO3)n1 3.29 µM
COc1cccc(C(=O)Nc2ccc(C(F)(F)F)n(C)c2=O)c1 1.47 µM
CC(C)(C)C(=O)c1cnc(Nc2ccccc2)s1 2.33 µM
CC(=O)C(C)Oc1ccc2c3c(c(=O)oc2c1)CCCC3 (centres undefined) 16.5 µM
CCc1ccc(N2C(=O)Cc3c2nc(N)c(C#N)c3N)cc1 16.5 µM
CCOC(=O)c1c(C)[nH]c(N=Nc2ccc(C)cc2C)c1C 10.4 µM
COc1ccc(N=Cc2nc(-c3ccccc3)oc2OC(=O)c2ccccc2)cc1 1.85 µM
Cc1cccc(OCc2nc3ccccc3n2C)c1 16.5 µM
COc1cc2cc(C#N)c(SCC(=O)N3CCOCC3)nc2cc1OC 11.7 µM
N#Cc1ccc(/C=C(\C(=O)C(=O)O)c2ccc3ccccc3n2)cc1 1.04 µM
COCCCN(C(C)=O)c1nc(-c2ccccc2)cs1 6.56 µM
Cc1ccccc1Nc1nc(N)nc(-c2oc3ccccc3c2C)n1 4.65 µM
CCS(=O)(=O)c1ccc2oc(Nc3ccccc3Br)nc2c1 2.07 µM
Cc1ccc(SC[C@H](CC(C)C)N2CCN(C)CCC2=O)cc1 10.4 µM
O=C(Nc1ccc(NC(=O)c2cccs2)cc1)c1cccs1 5.21 µM
COc1cc(C)ccc1OCc1cc(C(=O)N(C)CCCN2CCOCC2)no1 6.56 µM
CCCc1ccc2oc(C(=O)N(C)Cc3ccn[nH]3)c(C)c2c1 10.4 µM
Fc1ccc(/C=C/c2nnc(-c3cccs3)o2)cc1 2.07 µM
N/C(Cc1cccc2ccccc12)=N\OC(=O)Cc1cccs1 11.7 µM
Nc1ccc2nc3c(=O)n(C4CCCCC4)c(=O)[nH]c3nc2c1 14.7 µM
Fc1ccccc1CSc1nnc(-c2cccs2)o1 3.29 µM
Fc1ccc(/C=N/Nc2ncnc3nc[nH]c23)cc1F 4.14 µM
Cc1sc(NC(=O)C2C3CCC(O3)C2C(=O)O)nc1-c1ccc(CC(C)C)cc1 (centres undefined) 3.69 µM
CN(C)/C=C(/C(=O)c1ccc(Cl)cc1)S(=O)(=O)c1ccccc1 18.5 µM
C=CCn1c(NCc2ccc3c(c2)OCO3)nc2ccccc21 9.27 µM
Cc1cccc(OCC(=O)O/N=C(\N)c2ccccn2)c1 7.36 µM
CC(CC(=O)c1cccs1)CC(=O)c1cccs1 11.7 µM
COC(=O)c1ccc(COc2ccc(C)c(C)c2)o1 14.7 µM
OC[C@H]1O[C@@H](n2cnc3c(Nc4ccccc4)ncnc32)[C@H](O)[C@@H]1O 3.69 µM
CCN(/C=N/c1sc2c(c1C#N)CCCCC2)CC 3.69 µM
O=C(O)c1cc(N/N=C/C(Cl)=C/c2ccccc2)ccc1Cl 0.233 µM
COc1ccc(-c2c(C)nc3c(-c4ccccn4)cnn3c2N)cc1 0.261 µM
O=c1cccccc1NN=C1CCCCCC1 3.29 µM
COc1ncnc2c1oc1ccccc12 8.26 µM
COc1ccc(/C=N/N=C2/SCC(=O)N2Cc2ccccc2)cc1 2.07 µM
Brc1ccc(/C=N/Nc2nc3ccccc3o2)cc1 1.04 µM
O=C(c1ccc2c3n(nc2c1)-c1ccc(Cl)cc1CO3)N1CCOCC1 5.21 µM
O=C(Nc1ccc(N2CCOCC2)cc1)c1nc2ccccc2s1 0.0826 µM
Cc1ccc2c(c1)COc1c3ccc(C(=O)N4CCOCC4)cc3nn1-2 5.21 µM
Cc1ccc(C2=N/C(=C/N3CCOCC3)C(=O)O2)cc1 6.56 µM
Cc1ccc2nc(-c3ccc(C)c(NC(=O)CSc4ccc(Cl)cc4)c3)oc2c1 2.07 µM
CCCCSc1nc2ccccc2[nH]1 13.1 µM
CC(C)Oc1ccc2c(=O)c(-c3ccccc3)coc2c1 0.464 µM
Cc1cc(C)n(-c2cc(C(C)(C)C)nc3c(-c4ccccc4)cnn23)n1 2.61 µM
O=C(O)c1ccc(N/N=C/C=C/c2ccccc2[N+](=O)[O-])cc1 4.65 µM
Cc1ccc(C(=O)Cc2cc3ccccc3oc2=O)c(C)c1 2.07 µM
COc1ccc(-n2ncc3c(NCCCn4ccnc4)ncnc32)cc1 10.4 µM
CCOC(=O)c1c(C)oc2c1c(C(c1ccccc1)N1CCOCC1)c(O)c1ccccc12 (centres undefined) 3.69 µM
Cc1cccc(S(=O)(=O)Nc2ccc(-c3nc4ccc(C)cc4s3)cc2)c1 2.07 µM
O=c1oc2ccccc2cc1NCc1ccccc1O 10.4 µM
COc1cccc(OCc2cc(C(=O)NCc3ccccn3)no2)c1 13.1 µM
O=C(CSc1ncnc2ccccc12)c1ccc2c(c1)OCCO2 2.07 µM
COc1cccc(CN=C2Nc3ccccc3CS2)c1 4.65 µM
COc1ccc(Nc2nc(N)nc(CSC(=S)N3CCOCC3)n2)cc1 16.5 µM
COc1ccccc1C(=O)NC1=NC(c2ccc(Br)cc2)CC(=O)N1 (centres undefined) 1.85 µM
CCOc1ccc(OCCn2nnc3ccccc3c2=O)cc1 5.21 µM
Cc1nc(NC(C)C)c2cnn(CCc3ccccc3)c2n1 14.7 µM
O=C(Nc1ccc(-c2nc3ncccc3o2)cc1)c1ccco1 1.85 µM
N#Cc1ccccc1NC(=O)c1ccc2c(Cl)c3c(nc2c1)CCCC3 2.93 µM
C/C(=N/Nc1ccccc1C(=O)O)c1cccs1 14.7 µM
O=C(CSc1nnc(-c2ccccn2)o1)Nc1cccc(Cl)c1 1.85 µM
Cc1nn(-c2ccccc2)c(N)c1-c1ccccc1 6.56 µM
CCOc1ccc(-c2cn3nc(CC(C)C)sc3n2)cc1 2.93 µM
Clc1ccc2oc(-c3ccccc3)cc(=NCCCN3CCOCC3)c2c1 4.14 µM
O=C(Nc1ccc2c(c1)CCC2)c1cccc(F)c1 4.14 µM
Cc1ccc2c(c1)COc1c3ccc(C(=O)N4CCCCC4)cc3nn1-2 3.69 µM
Cc1ccc2c(c1)c1ncnc(N3CCOCC3)c1n2C 13.1 µM
N#Cc1ccccc1NC(=O)c1cccc(COc2ccc(Cl)cc2Cl)c1 1.65 µM
CC(Cc1cccs1)NC(=O)c1cccc(Cl)c1 (centres undefined) 6.56 µM
Cc1c(/C=C/C(=O)c2ccccc2O)cnn1C 3.69 µM
Nc1c(-c2nc(-c3cccs3)no2)nnn1-c1cccc(F)c1 0.208 µM
O=C(Nc1cccc2ccccc12)N1N=CCC1c1ccccc1 (centres undefined) 6.56 µM
CCOc1ccc(-c2cc(NC(=O)Nc3ccccc3Cl)c(C(=O)OC)s2)cc1 5.85 µM
CCCCNc1nc(N)nc(-c2cc(Cl)ccc2O)n1 0.927 µM
Cc1cc(N/C=C/C(=O)c2ccccc2)ccc1Br 0.369 µM
CC(=O)c1ccc(NC(=O)CSc2nnc(NC(=O)Nc3ccccc3)s2)cc1 7.36 µM
CCOc1cc(-c2nc3ccccc3s2)ccc1O 9.27 µM
COc1ccc(-c2c(C)nc3c(-c4ccsc4)cnn3c2N)cc1 0.414 µM
COc1ccc(-c2csc(C3=C(O)CN(CCCN4CCCC4=O)C3=N)n2)cc1OC 16.5 µM
COc1cc(NC(=O)c2cc(-c3cccc(OC)c3)n[nH]2)cc(OC)c1 3.29 µM
COc1cc(/C=N/O)ccc1OCc1ccc([N+](=O)[O-])cc1 3.29 µM
CN(C)CCNC(=O)c1cc2sc3ccccc3c2s1 16.5 µM
N#Cc1ccccc1OCC(=O)NC(=O)NCc1ccco1 6.56 µM
O=C(NCC1CCCO1)c1sc2ccccc2c1Cl (centres undefined) 3.29 µM
